Experiment [1] relates to Zika virus NS2B-NS3 protease. The experiment is described as follows: Primary screen GU AMC qHTS for Zika virus inhibitors (AID 1347154). Also: nearly all actives have a fitted effect of over 70% in size. The procedure, abridged:
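Fluorogenic AMC-substrate cleavage by noncovalent NS2B-NS3 protease complex (25 nM, pH 8.0 Tris buffer with Tween 20) followed for 15 minutes at room temperature (~20% conversion). Percent inhibition from ex340/em450 signal change, fitted by 4-parameter Hill equation.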
For orientation: Quantitative high-throughput screening tests each substance at several concentrations.

Experiment [2] can be described thus: Confirmatory qHTS for small molecule stabilizers of the endoplasmic reticulum resident proteome: Secreted ER Calcium Modulated Protein (SERCaMP) assay (AID 1508628). Also: potency is read from the fitted curve at half-maximal effect; nearly all actives have a fitted effect of over 40% in size. The essentials:
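GLuc-SERCaMP-expressing SH-SY5Y cells, pretreated 16 h with compound, are challenged with thapsigargin to empty ER calcium stores; after 4 h, coelenterazine is added directly to the medium and luminescence is imaged.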

In experiment [3] the test system is Zika virus NS2B-NS3 protease (linked construct). The experiment is described as follows: Primary screen NINDS Rhodamine qHTS for Zika virus inhibitors (AID 1347160). Also: nearly all actives have a fitted effect of over 55% in size. The essentials:
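Aprotinin served as in-plate control. Conditions: 25 nM linked NS2B-NS3, pH 8.0 Tris buffer, titrated compounds, 15 min preincubation and 15 min reaction with 1.5 microM Rhod110 substrate at room temperature.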

Experiment [4] in a line: OV-KATE Cancer Cell Toxicity qHTS against the NCATS CANVASS Library (AID 1347345). The procedure, abridged:
(§1)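 Viability read-out: CellTiter-Glo luminescence after 72 h compound exposure at 37 °C/5% CO2. Cells plated at 1000/well, 4 h pre-incubation; 11-point titration. Bortezomib served as control.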

Experiment [5] in a line: UWB1.289 Cancer Cell Toxicity qHTS against the NCATS CANVASS Library (AID 1347347). Also: potency is read from the fitted curve at half-maximal effect; nearly all actives have a fitted effect of over 60% in size. The essentials: as §1
Experiment [6] in a line: OV-SAHO Cancer Cell Toxicity qHTS against the NCATS CANVASS Library (AID 1347348). Also: series mostly up to about 38 µM; nearly all actives have a fitted effect of over 55% in size. The essentials:
as §1

A short description of experiment [7]: U-118MG Cancer Cell Toxicity qHTS against the NCATS CANVASS Library (AID 1347351). Also: series mostly up to about 38 µM. The procedure, abridged: as §1
Experiment [8] in a line: UWB1.289-WTBRCA1 Cancer Cell Toxicity qHTS against the NCATS CANVASS Library (AID 1347354). Also: potency is read from the fitted curve at half-maximal effect. The procedure, abridged:
(§2)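 Using an ATP-based luminescent reagent after three days of treatment, toxicity is scored across an eleven-concentration range in wells holding 1000 cells each.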

Experiment [9] in a line: HEK-293 Cancer Cell Toxicity qHTS against the NCATS CANVASS Library (AID 1347355). Also: potency is read from the fitted curve at half-maximal effect; nearly all actives have a fitted effect of over 65% in size. The essentials: as §2
A short description of experiment [10]: HPAF-II 24hr Apoptosis Induction qHTS against the NCATS CANVASS Library (AID 1347356). The essentials:
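Using an 11-point qHTS format, HPAF-II cells in DMEM/10% FBS received compounds for 24 h; doxorubicin titration as control. Caspase-3/7 activity quantified by DEVD-luciferase luminescence.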

A short description of experiment [11]: HPAF-II 12hr Apoptosis Induction qHTS against the NCATS CANVASS Library (AID 1347358). The essentials:
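Twelve-hour compound exposure of HPAF-II cells in DMEM with 10% FBS, then luminescent Caspase-Glo 3/7 detection after 15 min at room temperature; doxorubicin control.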

Experiment [12] in a line: HEK293 24hr Apoptosis Induction qHTS against the NCATS CANVASS Library (AID 1347359). The essentials: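 Caspase-3/7 activation measured as luminescence from the DEVD-based Caspase-Glo reagent, 15 min at room temperature, following 24-hour compound treatment of HEK293 cells.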
Experiment [13] can be described thus: HEK293 12hr Apoptosis Induction qHTS against the NCATS CANVASS Library (AID 1347361). The essentials:
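HEK293 cells (500/well) were exposed to an 11-point qHTS concentration series for 12 hours at 37 degrees C. Caspase-3/7 activity was then read by DEVD-substrate luciferase luminescence after 15 min at room temperature.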

The test system of experiment [14] is NAD(P)H diaphorase (Clostridium kluyveri). The experiment is described as follows: Diaphorse counterscreen qHTS: Assay Interference Panel against the NCATS CANVASS Library (AID 1347362). The procedure, abridged:
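Counterscreen for coupling-enzyme interference: resorufin fluorescence from resazurin/NADH turnover, read after 5 min at room temperature. Compounds were tested over an 11-point series after 15 min dark preincubation with diaphorase in PBS-Tween.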
On the technique in general: Counterscreens check selectivity or assay interference.

The target of experiment [15] is Luciferin 4-monooxygenase (Photinus pyralis) (UniProt P08659). The experiment is described as follows: Firefly luciferase counterscreen qHTS: Assay Interference Panel against the NCATS CANVASS Library (AID 1347363). Also: series mostly up to about 57 µM. The essentials:
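Luminescence inhibition readout: compounds (11-point qHTS) sat 15 min at room temperature with substrate mix (0.013 mM luciferin and ATP), then firefly luciferase was added and signal read 5 min later.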

Experiment [16] can be described thus: KB-8-5-11 Cancer Cell Toxicity qHTS against the NCATS CANVASS Library (AID 1347364). Also: potency is read from the fitted curve at half-maximal effect; nearly all actives have a fitted effect of over 75% in size. The procedure, abridged: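 Luminescent ATP signal (CellTiter-Glo, 10 min at room temperature) measured cell survival of KB-8-5-11 after 72 hr compound treatment. For confirmation, the cells were also grown with 1uM tariquidar.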
Experiment [17] is described as follows: KB-3-1 Cancer Cell Toxicity qHTS against the NCATS CANVASS Library (AID 1347366). Also: potency is read from the fitted curve at half-maximal effect; nearly all actives have a fitted effect of over 75% in size. The procedure, abridged: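 KB-3-1 cells (500/well) in DMEM with 10% FBS were exposed to compounds for 72 h at 37C. Viability was read by CellTiter-Glo luminescence.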
The nature of experiment [18]: qHTS for ATAD5 Agonist screened against the NCATS CANVASS Library (AID 1347367).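 Also: luciferase reporter driven by ATAD5 which rises upon DNA damage.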 The essentials:
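Luciferase reporter under ATAD5 control, stably integrated in HEK293T cells (2000/well). Compounds (11 points) incubated 16 h at 37C; viability read first by CellTiter-Fluor, then luminescence reporting ATAD5 activation. MMS positive control.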

Experiment [19] in a line: G06 Cancer Cell Toxicity qHTS against the NCATS CANVASS Library (AID 1347368). Also: potency is read from the fitted curve at half-maximal effect; nearly all actives have a fitted effect of over 60% in size. The procedure, abridged:
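Quantitative HTS in G06 cells (dog glioma): 72 hr treatment, 11 concentrations, then ATP-based luminescent viability readout; bortezomib 0.1 nM–4.6 uM final as reference.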

The nature of experiment [20]: MCF7 Cancer Cell Toxicity qHTS against the NCATS CANVASS Library (AID 1347369). Also: series mostly up to about 46 µM. The essentials: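 MCF7 cells (500/well) were exposed 72 h at 37 °C to compounds in an 11-point series. Viability was read as ATP content by CellTiterGlo luminescence.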
A short description of experiment [21]: qHTS for ATAD5 Antagonist screened against the NCATS CANVASS Library (AID 1347370).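 Also: HEK293T cells carrying an ATAD5 luciferase reporter co-treated with 10 µM 5-fluorouridine; series mostly up to about 46 µM; nearly all actives have a fitted effect of over 65% in size.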 The procedure, abridged:
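HEK293T-ATAD5 luc reporter, 2000 cells/well; 5hr attach; cpd + 10 uM 5-FUrd; 16hr 37C, 5% CO2. Readouts: CellTiter-Fluor fluorescence (1hr), then Amplite luciferase luminescence (30min RT).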

Experiment [22] concerns the target Nuclear receptor subfamily 1 group I member 3 (Homo sapiens) (UniProt Q14994). Description: qHTS for Constitutive Androstane Receptor (CAR) Antagonist screened against the NCATS CANVASS Library (AID 1347372). Also: potency is read from the fitted curve at half-maximal effect. The procedure, abridged:
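Antagonist mode: compound added alongside 50 nM CITCO to HepG2-hCAR-CYP2B6 reporter cells, 24hr at 37C. Viability by CellTiter-Fluor fluorescence, then CAR-driven luciferase by ONE-Glo luminescence.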

Experiment [23] shares this target. The experiment is described as follows: qHTS for Constitutive Androstane Receptor (CAR) Agonist screened against the NCATS CANVASS Library (AID 1347373).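 Also: every well also contained 1.5 µM PK11195 alongside the test compound.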 The procedure, abridged:
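In an 11-point concentration series, compounds were incubated 24hr with HepG2 cells carrying hCAR and a CYP2B6-2.2kb reporter, with PK11195 at 1.5uM final. A CellTiter-Fluor viability read preceded the ONE-Glo luminescence read.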

Experiment [24] can be described thus: qHTS for Hypoxia signaling pathway (HIF-1) agonists against the NCATS CANVASS Library (AID 1347375). The essentials:
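An HRE-beta-lactamase ME-180 line is exposed for 17 h to an 11-point compound series, then read by CCF4-AM FRET. Cytotoxicity is measured in parallel in the same wells with CellTiter-Glo, and autofluorescence is checked separately.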

Experiment [25] can be described thus: 10-beta competent E. coli microbial cell viability qHTS against the NCATS CANVASS Library (AID 1347376). Also: series mostly up to about 46 µM. The essentials:
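Overnight 37C exposure of 10-beta E. coli (0.2 OD) to an 11-point concentration series; ATP-based luminescence after 20 min room-temperature reagent incubation; daunomycin as control.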

A short description of experiment [26]: qHTS for H2AX Agonists against the NCATS CANVASS Library (AID 1347378). The essentials: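 CHO-K1 cells (1000/well, overnight at 37C) exposed to compounds at several concentrations for 3 hr at 37C, 0.76% DMSO final. Lysates read by TR-FRET (phospho-H2AX S139 Eu-cryptate antibody / H2AX-d2 antibody) after 24 hr at room temperature; 665/615 nm ratio.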
Experiment [27] is described as follows: Inflammasome Signaling qHTS Counterscreen: IL-1-beta AlphaLISA counterscreen against the NCATS CANVASS Library (AID 1347381).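 Also: cell-free check with purified IL-1β in medium and no THP-1 cells; series mostly up to about 57 µM.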 The procedure, abridged: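 Here, no cellular stimulation occurs; compounds in an 11-point series meet 4 pg purified IL-1-beta directly. Bead-based AlphaLISA detection follows (1 h acceptor/antibody, then 30 min donor, dark, room temperature), with excitation at 680 nm.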

Experiment [28] is described as follows: Cytotoxicity qHTS for assessment of Hepg2 cells membrane integrity screened against the NCATS CANVASS Library (AID 1347387). The procedure, abridged:
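Membrane damage in HepG2 monolayers was estimated from released LDH, measured with CytoTox-ONE (ex 560/em 590 nm), after 5 hr treatment across 0.59 nM - 46 uM final.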

Experiment [29] is described as follows: qHTS assay for small molecule disruptors of mitochondrial membrane potential screened against the NCATS CANVASS Library (AID 1347389). Also: series mostly up to about 46 µM; nearly all actives have a fitted effect of over 60% in size. The procedure, abridged:
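Cells (HepG2) seeded the day before received compound or DMSO for 1 hr, then Mito-MPS dye for 30 min at 37C; emission at 590 nm over 535 nm gave the polarization signal.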

A short description of experiment [30]: qHTS for activators of Nrf2/ARE signaling pathway screened against the NCATS CANVASS Library (AID 1347391). Also: nearly all actives have a fitted effect of over 60% in size. The essentials:
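Activation of Nrf2/ARE was scored in ARE-bla HepG2 cells after 16 h compound exposure using CCF4 beta-lactamase fluorescence ratio readings.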

Experiment [31] can be described thus: qHTS for activators of dead-cell proteases activity screened against the NCATS CANVASS Library (AID 1347392).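 Also: luminescence from protease leaking out of membrane-damaged cells cleaving impermeant substrate; rising signal means more cytotoxicity.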 The essentials:
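Luminescent dead-cell protease readout (AAF-aminoluciferin, 15 min, room temperature) after 5 h compound treatment of HepG2 cells (2000/well, pre-attached 18 h). Eleven concentrations.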

A short description of experiment [32]: qHTS for inhibitors of Rabies Virus screened against the NCATS CANVASS Library (AID 1347402; calls by dose curve; also: series mostly up to about 46 µM).
The nature of experiment [33]: Primary qHTS for small molecule stabilizers of the endoplasmic reticulum resident proteome: Secreted ER Calcium Modulated Protein (SERCaMP) assay (AID 1508630). The essentials:
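The SH-SY5Y reporter protocol was run at 3 concentrations up to 38.3 uM (primary) or 11 concentrations (follow-up): 16 h compound, 100 nM thapsigargin for 4 h, then extracellular luciferase luminescence.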

Structures are written as SMILES. Inconclusive results are not listed. Calls of active or inactive are those of the source. Unless noted, calls follow the shape of the dose curve; as a rule, active = well fitted curve in the direction sought with a large enough effect; inconclusive = small, poorly fitted or top-dose-only effect, or another doubt; inactive = no such curve, though single readings can be large; an effect the other way counts as inactive or inconclusive.

Chain of Nuclear receptor subfamily 1 group I member 3 (Homo sapiens) (Q14994 whole entry, looked up): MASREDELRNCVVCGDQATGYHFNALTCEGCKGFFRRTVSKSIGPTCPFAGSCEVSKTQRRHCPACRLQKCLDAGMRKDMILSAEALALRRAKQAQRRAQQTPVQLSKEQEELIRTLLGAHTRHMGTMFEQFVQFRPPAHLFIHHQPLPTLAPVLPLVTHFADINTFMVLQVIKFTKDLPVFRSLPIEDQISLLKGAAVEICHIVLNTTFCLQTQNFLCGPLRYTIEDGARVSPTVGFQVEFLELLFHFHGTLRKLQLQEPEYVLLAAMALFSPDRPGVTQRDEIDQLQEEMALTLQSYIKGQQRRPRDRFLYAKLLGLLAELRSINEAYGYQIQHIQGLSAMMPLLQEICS
Chain of Luciferin 4-monooxygenase (Photinus pyralis) (P08659 whole entry, looked up): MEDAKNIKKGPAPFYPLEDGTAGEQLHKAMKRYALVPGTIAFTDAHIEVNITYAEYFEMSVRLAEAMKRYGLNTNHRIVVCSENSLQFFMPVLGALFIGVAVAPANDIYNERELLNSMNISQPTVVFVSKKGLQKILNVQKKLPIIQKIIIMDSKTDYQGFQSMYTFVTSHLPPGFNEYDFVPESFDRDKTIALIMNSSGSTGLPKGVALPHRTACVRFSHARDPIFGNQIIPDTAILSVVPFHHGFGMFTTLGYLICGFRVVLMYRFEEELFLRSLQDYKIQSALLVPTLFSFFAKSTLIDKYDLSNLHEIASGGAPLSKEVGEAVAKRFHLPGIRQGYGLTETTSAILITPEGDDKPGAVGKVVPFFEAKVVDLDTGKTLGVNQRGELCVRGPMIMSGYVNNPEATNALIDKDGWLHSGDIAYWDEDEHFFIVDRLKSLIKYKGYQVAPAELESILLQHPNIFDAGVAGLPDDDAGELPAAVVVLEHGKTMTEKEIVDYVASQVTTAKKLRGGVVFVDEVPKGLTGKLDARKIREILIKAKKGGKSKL

As to `c1ccc2sc(C3(N4CCCC4)CCCCC3)cc2c1`, the Potency entry in [1] is “inactive”. Further, the Potency in [2] was 39.8 µM (active).

As to `C=C1[C@@H](C)[C@H]2[C@H](Cc3ccccc3)NC(=O)[C@]23OC(=O)/C=C/[C@H](O)CCC[C@@H](C)C/C=C/[C@H]3[C@@H]1O`, the Potency entry in [1], in experiment [3], in [4], in experiment [6], in [7] and in experiment [12] was “inactive” in each case. The Potency result in experiment [13], in experiment [18], in [20], in experiment [21], in experiment [24] and in experiment [26] was “inactive” throughout. Also, the Potency entry in experiment [29], in [30], in [31] and in [33] was “inactive” in each case. Moreover, the Potency in [5] is 5.94 µM (active); in [8], 13.3 µM (active); in experiment [9], 9.35 µM (active); in experiment [16] it was 9.35 µM (active); in experiment [17] it was 4.69 µM (active); in experiment [19], 2.35 µM (active). For the same molecule, in experiment [22], the Potency is 8.31 µM (active). In addition, the result in [10], in experiment [11], in [14], in experiment [15], in experiment [23] and in [25] was inactive. For the same molecule, the molecule was called inactive in [27], in experiment [28] and in experiment [32].

For the origin of these results see PubChem BioAssay (NCATS).
